According to PubChem BioAssay (NCATS):
Several values for one entry are separate records, joined by “and”; a condition that tells them apart may be missing. Identical values can stand only once. Records with an inconclusive call do not appear. Activity calls are given as the source filed them. Unless noted, calls follow the shape of the dose curve; as a rule, active = well fitted cell-killing curve with a large enough effect; inconclusive = small, poorly fitted or top-dose-only effect, or effect the other way; inactive = no such curve, though single readings can be large or run the other way.

Columns and labels:
[1] = Quantitative High-Throughput drug screen in 47 multiple myeloma cell lines against the NCATS MIPE library collection: L363_DSMZ cell viability assay (AID 1918984); also: nearly all actives have a fitted effect of over 40% in size
Method in brief: (§1)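 500 cells/well per myeloma line exposed to pinned MIPE 4.0 compounds for 48 h at 37 °C, 5% CO2. Viability read as ATP by CellTiter-Glo luminescence, normalised to DMSO-only (100%) and media-only (0%) wells.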

[2] = Quantitative High-Throughput drug screen in 47 multiple myeloma cell lines against the NCATS MIPE library collection: KMS34_JCRB cell viability assay (AID 1918985); also: nearly all actives have a fitted effect of over 40% in size; also: potency is read from the fitted curve at half-maximal effect
Method in brief: as §1

[3] = Quantitative High-Throughput drug screen in 47 multiple myeloma cell lines against the NCATS MIPE library collection: OCIMY7_PLB cell viability assay (AID 1918987); also: nearly all actives have a fitted effect of over 65% in size; also: potency is read from the fitted curve at half-maximal effect
Method in brief: as §1

[4] = Quantitative High-Throughput drug screen in 47 multiple myeloma cell lines against the NCATS MIPE library collection: OCIMY5_PLB cell viability assay (AID 1918988); also: nearly all actives have a fitted effect of over 65% in size; also: potency is read from the fitted curve at half-maximal effect;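 as to viability, % of control: 100% = DMSO-treated wells and 0% = wells with media alone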
Method in brief: as §1

[5] = Quantitative High-Throughput drug screen in 47 multiple myeloma cell lines against the NCATS MIPE library collection: OPM1_PLB cell viability assay (AID 1918989); also: nearly all actives have a fitted effect of over 40% in size; also: potency is read from the fitted curve at half-maximal effect
Method in brief: as §1

[6] = Quantitative High-Throughput drug screen in 47 multiple myeloma cell lines against the NCATS MIPE library collection: XG6_PLB cell viability assay (AID 1919865); also: nearly all actives have a fitted effect of over 40% in size; also: potency is read from the fitted curve at half-maximal effect
Method in brief: as §1

[7] = Quantitative High-Throughput drug screen in 47 multiple myeloma cell lines against the NCATS MIPE library collection: XG1_PLB cell viability assay (AID 1919866); also: nearly all actives have a fitted effect of over 35% in size; also: potency is read from the fitted curve at half-maximal effect
Method in brief: as §1

[8] = Quantitative High-Throughput drug screen in 47 multiple myeloma cell lines against the NCATS MIPE library collection: PE2_PLB cell viability assay (AID 1919869); also: nearly all actives have a fitted effect of over 35% in size; also: potency is read from the fitted curve at half-maximal effect
Method in brief: as §1

[9] = Quantitative High-Throughput drug screen in 47 multiple myeloma cell lines against the NCATS MIPE library collection: PCM6_Riken cell viability assay (AID 1919870); also: nearly all actives have a fitted effect of over 30% in size; also: potency is read from the fitted curve at half-maximal effect
Method in brief: as §1

[10] = Quantitative High-Throughput drug screen in 47 multiple myeloma cell lines against the NCATS MIPE library collection: RPMI8226_ATCC cell viability assay (AID 1919871); also: nearly all actives have a fitted effect of over 30% in size; also: potency is read from the fitted curve at half-maximal effect
Method in brief: as §1

[11] = Quantitative High-Throughput drug screen in 47 multiple myeloma cell lines against the NCATS MIPE library collection: OPM2_DSMZ cell viability assay (AID 1919872); also: nearly all actives have a fitted effect of over 30% in size; also: potency is read from the fitted curve at half-maximal effect
Method in brief: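 Luminescent ATP measurement with CellTiter-Glo gives viability, scaled between DMSO-only wells (100%) and media-only wells (0%). Cells, 500 per well, faced library compounds for 48 hours at 37C.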

[12] = Quantitative High-Throughput drug screen in 47 multiple myeloma cell lines against the NCATS MIPE library collection: KMS28BM_JCRB cell viability assay (AID 1919874); also: nearly all actives have a fitted effect of over 35% in size; also: potency is read from the fitted curve at half-maximal effect
Method in brief: as §1

[13] = qHTS drug screen for cell cycle checkpoint inhibitors in PARPi-resistant BRCA-mutant ovarian cancer cell lines. (AID 1963452; calls by dose curve; also: potency is read from the fitted curve at half-maximal effect); details: PEO1/OlaR viability, CellTiter-Glo luminescence, 96 h; for Z-AUC: stronger effect = lower value
Method in brief: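 PEO1, PEO4 and PEO1/OlaR ovarian cancer cells, 600 per well, exposed 96 h at 37C to a dilution series. Viability read by CellTiter-Glo luminescence, normalized to DMSO and empty wells; activity summarized as Z-AUC.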

[14] = Quantitative High-Throughput drug screen in 47 multiple myeloma cell lines against the NCATS MIPE library collection: KMS28PE_JCRB cell viability assay (AID 1918983); also: nearly all actives have a fitted effect of over 35% in size; also: potency is read from the fitted curve at half-maximal effect
Method in brief: as §1

[15] = Quantitative High-Throughput drug screen in 47 multiple myeloma cell lines against the NCATS MIPE library collection: SKMM1_PLB cell viability assay (AID 1919863); details: SKMM1 myeloma viability, CellTiter-Glo ATP, 48 h; viability: stronger effect = lower value; also: nearly all actives have a fitted effect of over 35% in size; also: potency is read from the fitted curve at half-maximal effect
Method in brief: as §1

[16] = Quantitative High-Throughput drug screen in 47 multiple myeloma cell lines against the NCATS MIPE library collection: VP6_DJ cell viability assay (AID 1919867); also: nearly all actives have a fitted effect of over 40% in size; also: potency is read from the fitted curve at half-maximal effect
Method in brief: as §1

[17] = Quantitative High-Throughput drug screen in 47 multiple myeloma cell lines against the NCATS MIPE library collection: KMS11_JCRBsus cell viability assay (AID 1919873); also: nearly all actives have a fitted effect of over 50% in size; also: potency is read from the fitted curve at half-maximal effect
Method in brief: as §1

[18] = Quantitative High-Throughput drug screen in 47 multiple myeloma cell lines against the NCATS MIPE library collection: U266_ATCC cell viability assay (AID 1919864); also: nearly all actives have a fitted effect of over 35% in size; also: potency is read from the fitted curve at half-maximal effect
Method in brief: as §1

[19] = qHTS for identification of novel therapeutic agents for treatment of microphthalmiaassociated transcription factor (MiT) renal cell carcinoma (RCC) (AID 1963991; calls by dose curve; also: potency is read from the fitted curve at half-maximal effect); details: CellTiter-Glo, 48 h; for Potency: active = Z-AUC below -0.8 in all three lines; for z-score: stronger effect = lower value
Method in brief: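 Three TFE3-fusion RCC cell lines (UOK109, UOK124, UOK145), 500 cells/well, were exposed to the 1912-compound MIPE 4.0 library for 48 hours at 37 C. Viability was read by CellTiter-Glo luminescence, normalised to DMSO (100%) and empty wells (0%), with 11-concentration curve fits.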

[20] = Quantitative High-Throughput drug screen in 47 multiple myeloma cell lines against the NCATS MIPE library collection: UTMC2_PLB cell viability assay (AID 1919868); details: CellTiter-Glo ATP luminescence, 48 h; viability (% of DMSO control): at 45.8 µM (top of the series) unless noted; also: potency is read from the fitted curve at half-maximal effect; nearly all actives have a fitted effect of over 55% in size
Method in brief: as §1

[21] = measured here: PEO1 parental Z-AUC
[22] = TFE3-RCC UOK109 viability, measured here: UOK109 Z-AUC
[23] = TFE3-RCC viability, measured here: UOK124 Z-AUC
[24] = TFE3-RCC viability, measured here: UOK145 Z-AUC

COc1ccc(-n2nc(C(N)=O)c3c2C(=O)N(c2ccc(N4CCCCC4=O)cc2)CC3)cc1
0.601: Z-AUC ([13]; measured here: PEO4 Z-AUC)
inactive: Potency [1] | Potency [2] | Potency [3] | Potency [4] | Potency [5] | Potency [6] | Potency [7] | Potency [8] | Potency [9] | Potency [10] | Potency [11] | Potency [12] | Z-AUC [13] 1.05
0.968: Z-AUC [13, 21]

Cc1cn2c(-c3cn[nH]c3)cnc2c(Nc2ccc(C(=O)N3CCNCC3)cc2F)n1
active: Potency [14] 18.7 µM | Potency [4] 20.9 µM | Potency [15] 18.7 µM | Potency [6] 2.96 µM | Potency [7] 3.72 µM | Potency [16] 8.33 µM | Potency [8] 20.9 µM | Potency [9] 18.7 µM | Potency [11] 23.5 µM | Potency [17] 8.33 µM | Potency [12] 8.33 µM

N#CCNC(=O)c1ccc(-c2ccnc(Nc3ccc(N4CCOCC4)cc3)n2)cc1
0.159: Z-AUC [13, 21]
0.613: Z-AUC ([13]; measured here: PEO4 Z-AUC)
active: Potency [14] 18.7 µM | Potency [2] 4.69 µM | Potency [4] 13.2 µM | Potency [18] 18.7 µM | Potency [6] 2.64 µM | Potency [7] 5.26 µM | Potency [16] 3.72 µM | Potency [8] 2.96 µM | Potency [9] 3.32 µM | Potency [10] 16.6 µM | Potency [11] 20.9 µM | Potency [17] 7.43 µM | Potency [12] 7.43 µM
inactive: Z-AUC [13] -0.322

Nc1nc(-c2nn(Cc3ccccc3F)c3ncccc23)nc(N)c1N1CCOCC1
-0.352: Z-AUC [13, 21]
inactive: Potency [14] | Potency [2] | Potency [4] | viability [15] 84.5% | Potency [11] | Potency [12] | Z-AUC [13] -0.481
active: Potency [16] 3.72 µM
-0.594: Z-AUC ([13]; measured here: PEO4 Z-AUC)

Cc1c(NC(=O)OC[C@@H]2COCCN2)cn2ncnc(Nc3ccc4c(cnn4Cc4cccc(F)c4)c3)c12
-2.05: z-score [19, 24]
-0.48 and 1.05: Z-AUC [13, 21]
-1.81: z-score [19, 23]
inactive: Z-AUC [13] -1.36 and 1.21
active: Potency [14] 16.6 µM | Potency [3] 0.59 µM | Potency [4] 0.0166 µM | Potency [5] 4.18 µM | Potency [6] 0.0372 µM | Potency [7] 0.0833 µM | Potency [16] 1.87 µM | Potency [8] 5.26 µM | Potency ([19]; TFE3-RCC UOK109 viability) 0.118 µM
-1.82: z-score [19, 22]
-1.04 and 1.11: Z-AUC ([13]; measured here: PEO4 Z-AUC)

CN[C@H]1CCc2cc(OC)c(OC)c(OC)c2-c2ccc(OC)c(=O)cc21
-0.848: z-score [19, 24]
-1.47: Z-AUC ([13]; measured here: PEO4 Z-AUC)
-1.41: Z-AUC [13, 21]
active: Potency [14] 0.0019 µM | Potency [4] 0.0013 µM | Potency [15] 0.0037 µM | Potency [18] 0.0066 µM | Potency [10] 0.0083 µM | Potency [11] 0.0017 µM | Potency [17] 0.0013 µM | Potency [12] 0.0033 µM | Potency [13] 0.174 µM | Potency ([19]; TFE3-RCC UOK109 viability) 0.00372 µM
inactive: Potency [7]
-2.9: z-score [19, 23]
-2.54: z-score [19, 22]

Cn1c2cc(S(C)=O)sc2c2cnn(Cc3cccc(N)c3)c(=O)c21 (configuration not stated)
0.595: z-score [19, 23]
0.912: Z-AUC ([13]; measured here: PEO4 Z-AUC)
0.817: Z-AUC [13, 21]
inactive: Potency [14] | Potency [2] | Potency [5] | viability [15] 114% | Potency [18] | Potency [6] | Potency [7] | Potency [9] | Potency [10] | Potency [11] | Potency [12] | Z-AUC [13] 1.34
0.401: z-score [19, 24]
0.336: z-score [19, 22]

O=C(C=Cc1c(C(=O)O)[nH]c2cc(Cl)cc(Cl)c12)Nc1ccccc1
inactive: Potency [14] | Potency [4] | viability [15] 114% | Potency [6] | Potency [7] | Potency [16] | Potency [9] | Potency [10] | Potency [11] | Potency [17] | Potency [12]
0.537: z-score [19, 23]
0.334: z-score [19, 24]
0.0645: z-score [19, 22]

COc1cc2c(Oc3ccc4[nH]c(C)cc4c3F)ncnc2cc1OCCCN1CCCC1
0.995: Z-AUC [13, 21]
active: Potency [14] 20.9 µM | Potency [3] 6.62 µM | Potency [4] 23.5 µM | Potency [5] 5.9 µM | Potency [15] 20.9 µM | Potency [18] 26.4 µM | Potency [6] 2.35 µM | Potency [7] 3.32 µM | Potency [16] 4.69 µM | Potency [20] 26.4 µM | Potency [8] 13.2 µM | Potency [9] 2.35 µM | Potency [17] 2.96 µM | Potency [12] 16.6 µM
inactive: Z-AUC [13] -0.035
0.0837: Z-AUC ([13]; measured here: PEO4 Z-AUC)

COc1ccc(CC2c3cc(OC)c(OC)cc3CC[N+]2(C)CCC(=O)OCCCCCOC(=O)CC[N+]2(C)CCc3cc(OC)c(OC)cc3C2Cc2ccc(OC)c(OC)c2)cc1OC (configuration not stated)
active: Potency [3] 4.13 µM | Potency [7] 1.46 µM
0.569: Z-AUC [13, 21]
1.48: z-score [19, 23]
0.213: Z-AUC ([13]; measured here: PEO4 Z-AUC)
inactive: viability, % of DMSO control [14] 105% [at 5.15 µM] | viability (% of control) [5] 96.3% [at 5.15 µM] | viability (% of DMSO control) [18] 135% [at 5.15 µM] | viability (% of control) [8] 81% [at 5.15 µM] | viability (% of DMSO) [11] 116% [at 5.15 µM] | viability (% of control) [17] 114% [at 5.15 µM] | viability, % of control [12] 110% [at 5.15 µM] | Z-AUC [13] 0.349
1.15: z-score [19, 24]
1.41: z-score [19, 22]

COC(=O)Nc1ccc(-c2nc(N3CCOCC3)c3cnn(C4CCN(Cc5cccnc5)CC4)c3n2)cc1
-0.853: Z-AUC [13, 21]
inactive: Potency [1] | Z-AUC [13] -0.964
-0.944: Z-AUC ([13]; measured here: PEO4 Z-AUC)
active: Potency [2] 0.059 µM | Potency [3] 23.5 µM | Potency [4] 20.9 µM | Potency [5] 0.0833 µM | Potency [18] 18.7 µM | Potency [6] 0.0118 µM | Potency [7] 0.0235 µM | Potency [16] 0.0469 µM | Potency [8] 0.0469 µM | Potency [9] 0.526 µM | Potency [10] 0.0118 µM | Potency [11] 0.296 µM | Potency [17] 0.0296 µM | Potency [12] 0.418 µM

Clc1cccc(-n2nnnc2NCc2ccccc2Oc2ccccn2)c1Cl
-0.1: z-score [19, 22]
inactive: Potency [14] | Potency [2] | Potency [5] | viability [15] 120% | Potency [9] | Potency [11] | Potency [17] | Z-AUC [13] -0.248
0.284: z-score [19, 23]
-0.502: Z-AUC [13, 21]
-0.372: z-score [19, 24]
0.0945: Z-AUC ([13]; measured here: PEO4 Z-AUC)
